Compounds without any hit were thinned out: in the full panel of roughly 79,000, 15% have a hit. Unmarked numbers belong to inactive results. The source made the active and inactive calls. Rule as the data show it: active = growth inhibition above about 70%; inactive = the rest.
Experiments:
[1] = NCI Yeast Anticancer Drug Screen. Data for the rad52 strain (AID 147);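 also: 0% = growth of vehicle-treated control cultures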; details: S. cerevisiae rad52 mutant growth inhibition, active compounds read high
Procedure, shortened: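 Read-out: growth inhibition versus vehicle-treated controls. Cells were a DNA repair-deficient yeast strain treated with compounds.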

[2] = NCI Yeast Anticancer Drug Screen. Data for the wt1 strain (AID 149);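 also: 0% = growth of vehicle-treated wt1 cultures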; details: S. cerevisiae wt1 strain (SPY 50644) growth inhibition, active compounds read high
Procedure, shortened: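 Using yeast strain wt1, compound-induced growth inhibition was determined against vehicle-treated cultures.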

[3] = NCI Yeast Anticancer Drug Screen. Data for the rad50EPP+ strain (AID 151);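 also: 0% = growth of vehicle-treated control cultures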; details: S. cerevisiae rad50 mutant strain, active compounds read high
Procedure, shortened: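 Growth inhibition read against vehicle controls in rad50EPP+ yeast, a strain altered in DNA damage repair, after compound exposure.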

[4] = NCI Yeast Anticancer Drug Screen. Data for the rad50 strain (AID 155);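 also: 0% = growth of vehicle-only cultures of the same strain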; details: S. cerevisiae rad50 strain growth inhibition, active compounds read high
Procedure, shortened: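 Relative growth inhibition (compound vs vehicle) was measured in yeast with a defined repair-gene alteration.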

[5] = NCI Yeast Anticancer Drug Screen. Data for the mec2-1 strain (AID 157); details: S. cerevisiae mec2-1 strain, active compounds read high
Procedure, shortened: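 Yeast mec2-1 mutant treated with compound. Readout: growth inhibition vs vehicle controls.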

[6] = NCI Yeast Anticancer Drug Screen. Data for the rad14 strain (AID 159);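 also: 0% = growth of vehicle-treated control cultures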; details: S. cerevisiae rad14 strain growth inhibition, active compounds read high
Procedure, shortened: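 Screen for anticancer potential: a yeast strain altered in DNA damage repair is grown with compound, and reduced growth is quantified against vehicle controls.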

[7] = NCI Yeast Anticancer Drug Screen. Data for the sgs1 mgt1 strain (AID 161);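 also: 0% = growth of cultures given vehicle only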; details: S. cerevisiae sgs1 mgt1 strain, active compounds read high
Procedure, shortened: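 Test agents were incubated with a DNA-repair-mutant yeast strain. Growth was then read and compared against vehicle-treated controls.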

[8] = NCI Yeast Anticancer Drug Screen. Data for the CLN2oe strain (AID 163);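 also: 0% = growth of vehicle-only control cultures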; details: S. cerevisiae CLN2oe strain, active compounds read high
Procedure, shortened: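 Read-out: yeast growth inhibition, expressed relative to vehicle-only controls. The strain bears an engineered cell-cycle alteration.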

[9] = NCI Yeast Anticancer Drug Screen. Data for the cln2 rad14 strain (AID 165);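 also: 0% = growth equal to vehicle treated cultures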; details: S. cerevisiae cln2 rad14 strain, active compounds read high
Procedure, shortened: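 cln2 rad14 yeast strain; compound exposure; growth inhibition read vs vehicle controls.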

[10] = NCI Yeast Anticancer Drug Screen. Data for the bub3 strain (AID 167); details: S. cerevisiae bub3 mutant strain, active compounds read high
Procedure, shortened: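 Screening used yeast with an engineered genetic alteration affecting cell cycle control. Compound-exposed cultures were compared with vehicle cultures, and reduced growth was taken as inhibition.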

[11] = NCI Yeast Anticancer Drug Screen. Data for the wt2 strain (AID 169);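 also: 0% = growth of vehicle-treated yeast cultures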; details: S. cerevisiae wt2 strain growth inhibition, active compounds read high
Procedure, shortened: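 Read-out: growth inhibition versus vehicle-treated control cultures after compound exposure of the yeast strain.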

[12] = NCI Yeast Anticancer Drug Screen. Data for the mlh1 strain (AID 171);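 also: 0% = growth of vehicle-treated control cultures of the same strain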; details: S. cerevisiae mlh1 strain growth inhibition, active compounds read high
Procedure, shortened: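 Read-out: growth inhibition versus vehicle controls. Strain: engineered yeast with a defined DNA repair or cell cycle defect, compound-treated.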

[13] = NCI Yeast Anticancer Drug Screen. Data for the sgs1 strain (AID 173);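 also: 0% = growth of vehicle-only control cultures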; details: S. cerevisiae sgs1 mutant, active compounds read high
Procedure, shortened: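 Read-out: yeast growth inhibition relative to vehicle controls, following compound exposure of a strain with a defined DNA repair/cell cycle alteration.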

[14] = NCI Yeast Anticancer Drug Screen. Data for the mlh1 rad18 strain (AID 175); details: S. cerevisiae mlh1 rad18 strain growth inhibition, active compounds read high
Procedure, shortened: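 Yeast w/ defined DNA-repair lesions; compound exposure; growth vs vehicle controls → % inhibition.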

[15] = at 5.0 µM (retest, dose inferred, filed as 0.5)
[16] = at 50.0 µM (retest, dose inferred, filed as 5.0)

With `CCOC(=O)C(NC(=O)CC)(N1CCN(c2cc3c(cc2F)c(=O)c(C(=O)O)cn3C2CC2)CC1)C(F)(F)F` (stereo not drawn) the growth inhibition ([1]; at 1.2 µM) was 0%, the growth inhibition ([1]; at 3.7 µM) was 3% and the growth inhibition ([1]; at 11.0 µM) was 44%. The growth inhibition ([1]; at 33.0 µM) was 91% (active), the growth inhibition ([1]; at 100.0 µM) was 97% (active) and the growth inhibition ([2]; at 1.2 µM) was -2%. For the same compound, the growth inhibition ([2]; at 3.7 µM) was 1%, the growth inhibition ([2]; at 11.0 µM) was 0% and the growth inhibition ([2]; at 33.0 µM) was 14%. The growth inhibition ([2]; at 100.0 µM) was 66%, the growth inhibition ([3]; at 1.2 µM) was -1% and the growth inhibition ([3]; at 3.7 µM) was 1%. For the same compound, the growth inhibition ([3]; at 11.0 µM) was 3%, the growth inhibition ([3]; at 33.0 µM) was 3% and the growth inhibition ([3]; at 100.0 µM) was 11%. The growth inhibition ([4]; at 1.2 µM) was 0%, the growth inhibition ([4]; at 3.7 µM) was 5% and the growth inhibition [4, 15] was -10%. The growth inhibition ([4]; at 11.0 µM) was 47%, the growth inhibition ([4]; at 33.0 µM) was 90% (active) and the growth inhibition [4, 16] was 61%. For the same compound, the growth inhibition ([4]; at 50.0 µM) was 91.5% (active), the growth inhibition ([4]; at 100.0 µM) was 97% (active) and the growth inhibition ([5]; at 1.2 µM) was -1%. For the same compound, the growth inhibition ([5]; at 3.7 µM) was -5%, the growth inhibition [5, 15] was 0% and the growth inhibition ([5]; at 11.0 µM) was 1%. The growth inhibition ([5]; at 33.0 µM) was 47%, the growth inhibition [5, 16] was 6% and the growth inhibition ([5]; at 50.0 µM) was 84.1% (active). The growth inhibition ([5]; at 100.0 µM) was 96% (active), the growth inhibition ([6]; at 1.2 µM) was 0% and the growth inhibition ([6]; at 3.7 µM) was 2%. For the same compound, the growth inhibition ([6]; at 11.0 µM) was 6%, the growth inhibition ([6]; at 33.0 µM) was 29% and the growth inhibition ([6]; at 100.0 µM) was 91% (active). It also gave a growth inhibition [7, 15] of -2%, a growth inhibition [7, 16] of 15% and a growth inhibition ([7]; at 50.0 µM) of 28.6%. The growth inhibition ([8]; at 1.2 µM) was 1%, the growth inhibition ([8]; at 3.7 µM) was 3% and the growth inhibition ([8]; at 11.0 µM) was -3%. The growth inhibition ([8]; at 33.0 µM) was 21%, the growth inhibition ([8]; at 100.0 µM) was 86% (active) and the growth inhibition [9, 15] was 1%. For the same compound, the growth inhibition [9, 16] was -1%, the growth inhibition ([9]; at 50.0 µM) was 45.6% and the growth inhibition ([10]; at 1.2 µM) was -40%. The growth inhibition ([10]; at 3.7 µM) was 0%, the growth inhibition [10, 15] was -14% and the growth inhibition ([10]; at 11.0 µM) was 0%. For the same compound, the growth inhibition ([10]; at 33.0 µM) was 18%, the growth inhibition [10, 16] was 2% and the growth inhibition ([10]; at 50.0 µM) was 79.1% (active). The growth inhibition ([10]; at 100.0 µM) was 91% (active), the growth inhibition ([11]; at 1.2 µM) was -1% and the growth inhibition ([11]; at 3.7 µM) was -4%. The growth inhibition ([11]; at 11.0 µM) was -2%, the growth inhibition ([11]; at 33.0 µM) was 10% and the growth inhibition ([11]; at 100.0 µM) was 84% (active). For the same compound, the growth inhibition ([12]; at 1.2 µM) was -1%, the growth inhibition ([12]; at 3.7 µM) was 0% and the growth inhibition ([12]; at 11.0 µM) was 0%. The growth inhibition ([12]; at 33.0 µM) was 16%, the growth inhibition ([12]; at 100.0 µM) was 85% (active) and the growth inhibition ([13]; at 1.2 µM) was 0%. The growth inhibition ([13]; at 3.7 µM) was 1%, the growth inhibition ([13]; at 11.0 µM) was 4% and the growth inhibition ([13]; at 33.0 µM) was 28%. The growth inhibition ([13]; at 100.0 µM) was 88% (active), the growth inhibition [14, 15] was -3% and the growth inhibition [14, 16] was 21%. For the same compound, the growth inhibition ([14]; at 50.0 µM) was 74.5% (active).

— PubChem BioAssay (NCI)
